# Source: PubChem BioAssay
# Most compounds without a hit are left out; they make up all but 11% or so of the library.
# ALDH1A1 block: ALDH1A1 (human) enzyme inhibition; P00352; Purified ALDH1A1, NADH fluorescence, propionaldehyde substrate; 7.3% of 220,000 active; Potency, µM (doses to about 75.3 µM), inactives show at the top dose activity, negative = inhibition, actives largely listed as inhibitors; active = well fitted inhibition curve with a large enough effect, not every such curve was filed as active; inconclusive = small, poorly fitted or top-dose-only effect, or another doubt; inactive = no such curve, though single readings can be large or run the other way;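 note: potency is the fitted concentration of half-maximal effect; plate controls were no enzyme wells and a reference inhibitor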
# Target sequence (P00352 whole entry, looked up): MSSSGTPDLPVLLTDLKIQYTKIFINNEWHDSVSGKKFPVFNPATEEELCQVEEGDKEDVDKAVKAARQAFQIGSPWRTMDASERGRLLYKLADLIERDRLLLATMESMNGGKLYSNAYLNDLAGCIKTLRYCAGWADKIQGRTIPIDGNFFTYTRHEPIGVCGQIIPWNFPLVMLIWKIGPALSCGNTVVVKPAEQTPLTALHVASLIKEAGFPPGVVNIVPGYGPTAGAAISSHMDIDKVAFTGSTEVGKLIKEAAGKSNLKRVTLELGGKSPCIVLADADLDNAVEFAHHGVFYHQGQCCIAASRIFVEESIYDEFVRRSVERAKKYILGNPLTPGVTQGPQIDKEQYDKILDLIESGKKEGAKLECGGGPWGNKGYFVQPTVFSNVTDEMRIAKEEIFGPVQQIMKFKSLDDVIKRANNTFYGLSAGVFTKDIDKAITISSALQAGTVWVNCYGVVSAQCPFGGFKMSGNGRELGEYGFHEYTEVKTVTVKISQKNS
# HTT ATP protect: cytoprotection in Huntington HTT-Q103 PC12 cell model; Potency, µM (top dose mostly 56.4 µM), for the others: cytoprotection (ATP increase), hits mostly activators; 0.14% of 230,000 active; PC12 HTT-Q103 induced, cytoprotection, ATP luminescence, 40 h; note: potency is the fitted concentration of half-maximal effect; % of control where 0% means no effect; nearly all actives have a fitted effect of over 45% in size
#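 ATP quantification (ATPlite) reports survival of PC12 cells in which tebufenozide, 100 nM final, switches on Htt exon 1 with 103 glutamines linked to GFP; compounds are titrated.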
# RGS12 GoLoco inh: inhibitors of human Gai1-RGS12 GoLoco interaction (red fluorophore) | P63096 | Gai1:RGS12 GoLoco peptide FP, rhodamine, 10 min | Potency, µM (series often up to 61.6 µM), for the others: at the highest dose activity, negative = inhibition, usual class: inhibitors | 0.44% of 230,000 active; active = well fitted inhibition curve with a large enough effect, not every such curve was filed as active; inactive = no such curve, though single readings can be large or run the other way; note: potency is the fitted concentration of half-maximal effect; % is set by controls: 0 for no effect and ±100 for the full control effect; nearly all actives have a fitted effect of over 30% in size
# HttQ103 aggreg: mutant huntingtin aggregation inhibition; AID 1688; PC12 HttQ103-GFP aggregates, Acumen cytometry, 40 h; 1.1% of 220,000 active; Potency, µM (doses to about 46.1 µM), for inactives: at the top dose activity change, negative = inhibition, most hits filed as inhibitors; note: potency is the fitted concentration of half-maximal effect; % is set by controls: 0 for no effect and ±100 for the full control effect; nearly all actives have a fitted effect of over 60% in size
#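 Multiplexed with ATP-based cell death, this channel scores GFP aggregates in PC12 cells expressing inducible HTTex1-Q103-GFP. Induction used 100 nM tebufenozide; compounds were tested in concentration series.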
# PNC assembly inh: blocks assembly of the perinucleolar compartment | activity change (PNC), negative = inhibition, % at 10 µM | 3.1% of 140,000 active | PC3M PTB-GFP, PNC prevalence imaging, 16 h; hits give low values;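 active = readout at or below -70, meaning at least 70% loss of cells showing the perinucleolar compartment, a nuclear body marking cancer cells; inconclusive = readout between -30 and a set limit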;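 note: plate controls were DMSO wells for no effect and camptothecin positive control wells for full effect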
#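 Compounds are pinned in duplicate onto adhered PC3M cells stably expressing GFP-tagged PTB and incubated 16 h at 37 C. Cells are then fixed, nuclei stained with Hoechst, and PNC-positive cells counted.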
# HPGD inh: HPGD (human) dehydrogenase inhibition | P15428 | purified HPGD, NADH fluorescence kinetic, PGE2 substrate | Potency, µM, inactives show top-dose activity change, negative = inhibition, actives largely listed as inhibitors | 4.3% of 150,000 active; active = well fitted inhibition curve with a large enough effect, not every such curve was filed as active; inconclusive = small, poorly fitted or top-dose-only effect, or another doubt; inactive = no such curve, though single readings can be large or run the other way; note: potency is the fitted concentration of half-maximal effect; % is set by controls: 0 for no effect and ±100 for the full control effect
# Target sequence (P15428 whole entry, looked up): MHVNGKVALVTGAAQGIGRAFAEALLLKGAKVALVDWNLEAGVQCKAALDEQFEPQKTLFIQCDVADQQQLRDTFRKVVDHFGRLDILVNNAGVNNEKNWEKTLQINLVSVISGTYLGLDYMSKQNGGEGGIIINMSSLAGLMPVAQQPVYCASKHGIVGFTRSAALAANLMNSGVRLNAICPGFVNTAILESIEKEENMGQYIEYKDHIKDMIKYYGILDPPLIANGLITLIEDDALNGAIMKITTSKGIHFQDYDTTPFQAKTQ
#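 20 nM HPGD preincubated 15 min at room temperature with compound in 50 mM Tris-HCl pH 8, 0.01% Tween 20. Started with 1 mM NAD+ and 30 uM prostaglandin E2; NADH fluorescence (360/450 nm) read 5 times over 30-s intervals, last minus first.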
# * = called active by the depositor; ? = inconclusive; / = no result shown; [ ] = dose if it differs, or a comment. Unless noted, calls come from the whole dose curve; as a rule, active = well fitted curve in the direction sought with a large enough effect; inconclusive = small, poorly fitted or top-dose-only effect, or another doubt; inactive = no such curve, though single readings can be large; an effect the other way counts as inactive or inconclusive.
SMILES,ALDH1A1 block,HTT ATP protect,RGS12 GoLoco inh,HttQ103 aggreg,PNC assembly inh,HPGD inh
Cc1c(Cl)cccc1NC(=S)Nn1cnnc1,13µM*,?,-8%,39%,/,/
Cc1sc2nc(SCC(N)=O)n(-c3ccccc3)c(=O)c2c1C,18µM*,-10%,3%,2%,/,/
CCOC(=O)COc1cc([N+](=O)[O-])cc2cccnc12,-12%,-12%[10 µM],-15%,25%[9.22 µM],/,/
CCc1cc2c(nc1CC)CCN(CC/C(C)=N/OC[C@@H](C)[C@H](OCc1ccccc1)C(C)C)C2,12%[13.5 µM],?,/,/,/,/
CCN(CC)S(=O)(=O)c1ccc(N=Nc2c(C)[nH]n(C(N)=S)c2=O)cc1,7.9µM*,-2%[1.9 µM],1%,17%,37,35µM*
COc1ccc(N2C(=O)c3ccccc3S2(=O)=O)cc1,/,-1%[10 µM],-6%,-5%[9.22 µM],/,/
NC1=NC(=O)C(Cc2ccccc2)S1 (stereo not given),-1%,18%[10 µM],18%,9%[9.22 µM],/,/
COc1ccc(N2C(=O)CC(Sc3nc4ccccc4s3)C2=O)cc1 (stereo not given),7.9µM*,-137%,19%,32µM*,/,/
COC(=O)c1n[nH]n(-c2cc(Cl)cc(Cl)c2)c1=O,10µM*,9%[10 µM],0%,-8%[9.22 µM],/,/
Cc1ccc(-c2nnc(SCC(=O)Nc3ccc4c(c3)oc3ccccc34)n2C)c(Cl)c1,4%,1%,-11%,8%,-12,-10%
S=C(Nc1ccc(Cl)cc1)Nc1ccc2cn[nH]c2c1,25µM*,-39%,20%,-12%,/,/
CC(=O)NC(C(=O)O)C(C)(C)SN=O (stereo not given),1%,6%,4%,/,/,-6%
CC(C)Cn1c(SCc2nnc(-c3cccs3)o2)nc(O)cc1=O,-9%,-3%[10 µM],1%,2%,17,16µM*
CCOC(=O)CN1C(=O)N[C@@H](c2ccc(Br)cc2)C(C(=O)OC)=C1C,-3%[13.5 µM],1%[10 µM],3%[14.2 µM],9%[9.22 µM],/,1%
O=c1[nH]c(-c2ccccc2F)nc2c1sc(=S)n2Cc1ccccc1,13%,38%[10 µM],11%,-23%,12,10µM*
O=C(CCn1cnnn1)Nc1cccc(F)c1,7%,1%,-3%,5%,/,/
Cc1ccc2sc(NNC(=O)c3cc(=O)c4ccccc4o3)nc2c1C,13µM*,-5%[10 µM],18%,-13%[9.22 µM],/,/
CC(=O)NC1C(c2nc3ccccc3s2)=C(c2ccccc2)C(=O)N1c1ccc(C)cc1 (stereo not given),7.9µM*,-9%[10 µM],10%,10%,19,-24%
O=c1[nH]c2ccc(N=Cc3c(O)ccc4cc(Br)ccc34)cc2[nH]1,1µM*,14%[10 µM],5%,25%,79,-24%
Cc1ccc(Nc2ncccc2C(N)=O)cc1[N+](=O)[O-],?,/,-7%,-4%,45,-20%
CC(C)OC(=O)c1cn(-c2ccccc2)nc1-c1ccco1,11µM*,-5%[1.9 µM],20%,?,?,-24%
CCOc1ccc(C(=O)NC(=S)Nc2cccc(NC(=O)c3ccco3)c2)cc1[N+](=O)[O-],3.2µM*,10%[10 µM],-6%,-10%,9,-28%
O=C(N/N=C/c1ccccc1[N+](=O)[O-])C(=O)N1CCCC1,-1%,-7%[10 µM],1%,-12%[9.22 µM],/,/
C=CCN=C1NN=C(c2cc(C)n(CCOC)c2C)CS1,?,-31%[10 µM],3%,7%,?,-20%
O=C(c1ccco1)N1CCN(C2CC(=O)N(c3ccc4c(c3)OCO4)C2=O)CC1 (stereo not given),?,-9%,3%,-10%,7,1%
SMILES,ALDH1A1 block,HTT ATP protect,RGS12 GoLoco inh,HttQ103 aggreg,PNC assembly inh,HPGD inh
COc1ccc(C2c3[nH]c4ccccc4c3CCN2C(=O)c2ccc(=O)n(C)n2)c(F)c1 (stereo not given),-9%,-55%,6%,15%,/,/
O=C1c2cccc3c([N+](=O)[O-])ccc(c23)C(=O)N1Cc1cccnc1,-17%,-37%,-7%,35µM*,/,/
CC(C)C12CN3CC(C(C)C)(CN(C1)C3c1ccc3c(c1)OCO3)C2=O (stereo not given),7.9µM*,9%[1.9 µM],5%,8%,7,3%
COc1cccc(-c2cncnc2Nc2ccc(F)cc2)c1,-12%,6%,3%,/,/,/
COc1ccc(CNc2ccnc(-c3cccc(C#N)c3)n2)c(OC)c1,?,-113%,14%,/,/,/
COC(=O)c1ccc(/C=C(\C#N)C(=O)NC(C)c2ccccc2)cc1 (stereo not given),?,-16%[10 µM],-2%,?,-100*,-18%
C=CCNC(=O)/C(C#N)=C/c1c(N(Cc2ccccc2)Cc2ccccc2)nc2ccccn2c1=O,7.1µM*,?,34%,?,37,-18%
COc1ccc(COC(=O)N/N=C2/C[C@@H](O)[C@@H](O)[C@@H]3[C@H]4C(=O)N(c5ccc(F)cc5F)C(=O)[C@@H]4CC[C@@H]23)cc1,-3%[13.5 µM],-30%[10 µM],/,/,/,/
CC(c1ccccc1)n1cc(C(=O)NCc2ccccn2)nn1 (stereo not given),2%,0%[10 µM],-4%,12%[9.22 µM],-5,-4%
COC(=O)c1ccc(C(NC(=O)OCc2ccccc2)/C(=C/[C@@H](C)C(=O)NCCc2c[nH]c3ccccc23)c2cccnc2)cc1 (stereo not given in full),-5%,3%,3%,/,/,-10%
COc1ccc(N=Cc2ccc(-c3ccccc3)o2)cc1,3.2µM*,-10%[10 µM],-3%,-6%[9.22 µM],/,/
CCC(=O)c1ccc(N2CCN(C(=O)c3ccccc3F)CC2)c(F)c1,14µM*,-2%,4%,-9%,/,/
O=C(O)c1cc([N+](=O)[O-])ccc1NCc1ccccc1Cl,0%,-42%,0%,-3%,/,/
Cc1cccc(C)c1OCC(=O)Nc1ccccc1C(F)(F)F,-5%,14%,1%,20%,/,/
CC(C)N(CCNC(=O)C1CCN(S(=O)(=O)N2CCOCC2)CC1)Cc1ccccc1,-3%,?,-4%,1%,-102*,-17%
CCOC(=O)c1c(N2C(=O)C=CC2=O)sc(C)c1C,0.5µM*,-6%[10 µM],-8%,?,?,2µM*
COc1cc(C2CC(=O)NC(SCC(=O)Nc3ccccc3C)=C2C#N)ccc1O (stereo not given),-2%,-1%,5%,0%,-5,-1%
Cc1nn(CCCC(=O)Nc2c(F)cc(F)cc2Br)c(C)c1[N+](=O)[O-],-3%,-4%,2%,4%,/,/
CCOC(=O)C1=C(C)NC(=S)NC1c1ccsc1 (stereo not given),7.1µM*,10%,13%,26%,/,/
CC(=O)Nc1ccc(Nc2cc(C(C)C)nc3c(-c4ccccc4)c(C)nn23)cc1,/,19%[10 µM],-1%,-7%[9.22 µM],/,/
CN(CCNC(=O)c1cn(C)c2ccc(S(=O)(=O)N(C)C)cc2c1=O)CCc1ccccc1,20%,-2%,5%,-6%,-22,-5%
COC(CNS(=O)(=O)c1cccc2nonc12)OC,?,3%,5%,0%,/,/
O=C1c2cccnc2C(Nc2ccc(Cl)cc2)N1Cc1cccs1 (stereo not given),4.5µM*,-2%,5%,-6%,/,/
CCOC(=O)c1c(NC(=O)COc2ncnc3ccccc23)sc(C)c1CC,?,3%[10 µM],38%,16%,-17,-17%
